The record followed here is PubChem BioAssay (EPA / NIEHS).

Inconclusive results are not listed. Some structures have more than one record in an assay (separate samples or runs), and their calls can disagree. Calls of active or inactive are those of the source. Rule for the calls, unless noted: active = hit-call score of the fitted dose curve at least 0.9, where 1 is the maximum; inactive = score below 0.9.

Test [1] in a line: CCTE_Mundy_HCI_hNP1_Casp3_7: CCTE's Caspase-Glo 3/7 Assay in human neuroprogenitor cells for Apoptosis, Mundy Lab (AID 2284240). In short, it runs like this:
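Neuroepithelial-lineage stem cells from WA09 embryonic cells were treated with chemicals after 40–44 h of culture. Twenty-four hours later, caspase-3/7 activation was detected luminescently after a 30 min room-temperature reagent step, with DMSO as baseline.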

A short description of test [2]: CCTE_Mundy_HCI_hNP1_CellTiter: CCTE's Cell Titer-Glo 2 Assay in human neuroprogenitor cells for Viability, Mundy Lab (AID 2284241; active = hit-call score of the fitted dose curve at least 0.9, where 1 is the maximum;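 for AC50: a hit is a drop in ATP luminescence versus DMSO meaning reduced viability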). In short, it runs like this: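 Measures ATP content in human neural progenitors derived from WA09 embryonic cells. Read-out at 26.5 hours after dosing, with DMSO serving as the negative control and baseline.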
Test [3] in a line: CCTE_Mundy_HCI_Cortical_Synap_Neur_Matur_NeuronCount: CCTE's Synaptogenesis and Neurite Maturation Assay in rat cortical cells for Neuron Count, Mundy Lab (AID 2284242; active = hit-call score of the fitted dose curve at least 0.9, where 1 is the maximum;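 for AC50: neuron number from Hoechst nuclei and MAP2 staining by high-content imaging; hits reduce neuron count versus DMSO baseline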). Summed up: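 Imaging-based neuron count in rat cortical cultures after chemical exposure from DIV 7 to DIV 12, with AraC added at DIV 5. Activity is fitted relative to DMSO.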
The nature of test [4]: IUF_NPC2a_radial_glia_migration_120hr: Leibniz Research Institute for Environmental Medicine (IUF) 120-hour Neural Progenitor Cell Migration Assay for Radial Glia Migration (NPC2a) (AID 2284298). Summed up:
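Hoechst-stained nuclei imaged at 120 h; algorithm maps sphere core by densest nuclei, sets migration edge at density threshold, gives radial glia migration distance (um) per well vs DMSO. hNPC spheres (0.3 mm), PDL/laminin, DMEM/F12 3:1 + 1% N2.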

A short description of test [5]: IUF_NPC2a_radial_glia_migration_72hr: Leibniz Research Institute for Environmental Medicine (IUF) 72-hour Neural Progenitor Cell Migration Assay for Radial Glia Migration (NPC2a) (AID 2284299). Summed up:
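Migration out of plated human neural progenitor spheres is scored at 72 h as the distance in um from the sphere core edge to the edge of the migration area. Values are the mean of four manual measurements per well, normalised to DMSO.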

A short description of test [6]: IUF_NPC2b_neuronal_migration_120hr: Leibniz Research Institute for Environmental Medicine (IUF) 120-hour Neural Progenitor Cell Migration Assay for Neuron Migration (NPC2b) (AID 2284300). In short, it runs like this:
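hNPC spheres, PDL/laminin, DMEM:F12 3:1 + 1% N2, 37C/5% CO2; 7 concentrations + solvent control (DMSO ≤0.1%), 5 d exposure, half-feed day 3. Fix 120 h, TUBB3 ICC, HCI: mean neuron migration distance ÷ glia distance.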

Test [7] is described as follows: IUF_NPC4_neurite_length_120hr: Leibniz Research Institute for Environmental Medicine (IUF) 120-hour Neuronal Morphology Assay for Neurite Length (NPC4) (AID 2284302). Summed up:
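Human fetal cortex (GW 16-19) neural progenitor spheres, 0.3 mm, were plated on poly-D-lysine/laminin in N2 differentiation medium and exposed from day 0 for 120 h, half-feeding at day 3. Mean TUBB3+ neurite length (µm) came from skeletonized images, relative to DMSO.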

A short description of test [8]: IUF_NPC5_oligodendrocyte_differentiation_120hr: Leibniz Research Institute for Environmental Medicine (IUF) 120-hour Oligodendrocyte Differentiation Assay (NPC5) (AID 2284304; active = hit-call score of the fitted dose curve at least 0.9, where 1 is the maximum;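 note: primary human fetal neural progenitor spheres plated to migrate and differentiate; share of O4-positive cells among Hoechst nuclei found by CNN image analysis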). Summed up:
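hNPC spheres, fetal cortex GW 16-19; PDL/laminin, DMEM:F12 3:1 + 1% N2, 37C/5% CO2; 7 concentrations + solvent control, 5 d exposure, half-change day 3. Readout: %O4+ of Hoechst+ nuclei in migration area, CNN classification; DMSO baseline.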

Read-out in test [9]: Collagen I, COL1A1 (gene 1277)
The test can be described thus: BSK_MyoF_CollagenI: BioMAP Diversity Plus: MyoF Assay for Collagen I Biomarker Activity (AID 2284238). The settings on record: primary human lung fibroblasts. In short, it runs like this: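 ELISA readout of Collagen I after 24 h chemical treatment of primary human lung fibroblast cultures; gain of signal scored relative to DMSO vehicle baseline.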

Read-out in test [10]: Collagen III, COL3A1 (gene 1281)
In words: BSK_MyoF_CollagenIII: BioMAP Diversity Plus: MyoF Assay for Collagen III Biomarker Activity (AID 2284239). The settings on record: primary human lung fibroblasts. Summed up:
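Lung fibroblast culture; 24 h compound exposure; collagen III by ELISA; gain-of-signal fit vs DMSO baseline.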

Read-out in test [11]: Interleukin 17F (IL17F), IL17F (gene 112744)
In words: BSK_BT_xIL17F: BioMAP Diversity Plus: BT Assay for Interleukin 17F (IL17F) Biomarker Activity (AID 2284243). The settings on record: primary human B cells with PBMC. Summed up: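 Secreted IL-17F, read on LumineX xMAP beads, was taken as the endpoint. Cultures combined human B cells and peripheral blood mononuclear cells, sampled 24 hours after dosing, with DMSO serving as negative control.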

Read-out in test [12]: Actin alpha 1 (ACTA1), ACTA1 (gene 58)
The test can be described thus: BSK_MyoF_ACTA1: BioMAP Diversity Plus: MyoF Assay for Actin alpha 1 (ACTA1) Biomarker Activity (AID 2284244). Conditions: primary human lung fibroblasts. In short, it runs like this:
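Measured by ELISA: alpha-smooth muscle actin in human primary lung fibroblasts 24 h after dosing, with DMSO as baseline and upward signal change as the fitted direction.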

Read-out in test [13]: Interleukin 2 (IL2), IL2 (gene 3558)
The test can be described thus: BSK_BT_xIL2: BioMAP Diversity Plus: BT Assay for Interleukin 2 (IL2) Biomarker Activity (AID 2284245). Conditions: primary human B cells with PBMC. Summed up:
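Secreted interleukin-2 from human B cell/PBMC co-cultures, measured 24 h post-dosing by Luminex multiplex immunoassay. Upward-direction curve fitting against DMSO baseline.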

Read-out in test [14]: Basic fibroblast growth factor (bFGF), FGF2 (gene 2247)
The test can be described thus: BSK_MyoF_bFGF: BioMAP Diversity Plus: MyoF Assay for Basic fibroblast growth factor (bFGF) Biomarker Activity (AID 2284246). The settings on record: primary human lung fibroblasts. In short, it runs like this:
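In this multiplexed cell system, lung fibroblasts (human primary) receive test chemical for 24 h before ELISA detection of bFGF; DMSO defines baseline and the analysis direction is positive.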

Read-out in test [15]: Collagen IV, COL4A1 (gene 1282)
In words: BSK_MyoF_CollagenIV: BioMAP Diversity Plus: MyoF Assay for Collagen IV Biomarker Activity (AID 2284247). Conditions: primary human lung fibroblasts. Summed up: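 Activity is scored as a signal increase over DMSO in an ELISA for Collagen IV, measured on human lung fibroblasts at 24 h after chemical treatment. Cytotoxicity is checked in parallel cultures by sulforhodamine B total-protein staining.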

Read-out in test [16]: Plasminogen activator inhibitor-1 (PAI1), SERPINE1 (gene 5054)
The test can be described thus: BSK_MyoF_PAI1: BioMAP Diversity Plus: MyoF Assay for Plasminogen activator inhibitor-1 (PAI1) Biomarker Activity (AID 2284256). Conditions: primary human lung fibroblasts. In short, it runs like this:
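MyoF lung fibroblasts, human primary; compound 24 h; PAI-1 ELISA; positive-direction fit vs DMSO baseline; parallel SRB total-protein staining for cytotoxicity.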

Read-out in test [17]: Interleukin-8 (IL8), CXCL8 (gene 3576)
The test can be described thus: BSK_MyoF_IL8: BioMAP Diversity Plus: MyoF Assay for Interleukin-8 (IL8) Biomarker Activity (AID 2284261). Conditions: primary human lung fibroblasts. Summed up: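 Lung fibroblasts (human primary) → chemical exposure → 24 h → IL-8 measured by ELISA. Signal increase scored versus DMSO control.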

Read-out in the next test: Decorin, DCN (gene 1634)
In words: BSK_MyoF_Decorin: BioMAP Diversity Plus: MyoF Assay for Decorin Biomarker Activity (AID 2284265). Conditions: primary human lung fibroblasts. In short, it runs like this:
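ELISA readout of decorin, 24 h post-dosing; primary human lung fibroblast (MyoF) culture; gain-of-signal fit vs DMSO baseline.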

Test [18] can be described thus: BSK_MyoF_SRB: Viability Assessment in the BioMAP Diversity Plus: MyoF Assay (AID 2284267).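 Note: total protein by SRB absorbance in parallel cultures as cytotoxicity measure; cells assessed 24 h after compound addition.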 The settings on record: primary human lung fibroblasts. In short, it runs like this: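 Cytotoxicity in primary human lung fibroblasts is gauged by SRB total-protein staining 24 h after dosing, with DMSO as the negative control.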
Read-out in test [19]: TIMP metallopeptidase inhibitor 1 (TIMP1), TIMP1 (gene 7076)
The test can be described thus: BSK_MyoF_TIMP1: BioMAP Diversity Plus: MyoF Assay for TIMP metallopeptidase inhibitor 1 (TIMP1) Biomarker Activity (AID 2284269). Conditions: primary human lung fibroblasts. In short, it runs like this: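 Fibroblasts from human lung are dosed with chemical, cultured 24 h, and assayed for TIMP-1 by ELISA. Increases over the DMSO baseline are scored, with SRB total-protein staining run in parallel for cytotoxicity.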

Consider `CNC(=O)Oc1cccc2ccccc12`, for which the outcome in test [1], in [2], in test [4], in test [5] and in test [6] was inactive. The figures for the AC50 in [3] and in [7] were 22.9 µM (active) and 10 µM (active), respectively.
As to `CC1(C)C(C=C(Cl)Cl)C1C(=O)OC(C#N)c1cccc(Oc2ccccc2)c1` (stereo not given), the outcome in [1], in [2], in test [3], in [4], in [5] and in test [6] was inactive. Also, the call in test [7] and in test [8] was inactive.
As to `COP(=S)(OC)SCn1nnc2ccccc2c1=O`, the molecule was called inactive in [1], in [2], in [5], in test [6], in test [7] and in test [8]. Moreover, in test [4], the AC50 was 13.7 µM (active).
`Cc1c(COC(=O)[C@@H]2[C@H](/C=C(\Cl)C(F)(F)F)C2(C)C)cccc1-c1ccccc1`: the AC50 is 10.3 µM (active) in test [1], 9.1 µM (active) in test [2], 2.95 µM (active) in [3] and 1.25 µM (active) in test [8]. Further, the call in [4], in test [5], in test [6] and in [7] was inactive.
On to `COCC(C)N(C(=O)CCl)c1c(C)csc1C` (stereo not given), for which the AC50 in test [9] was 17.3 µM (active); in [10] it was 26.2 µM (active); in test [11] it was 23.8 µM (active); in test [12], 30.9 µM (active); in test [16], 20 µM (active); in test [17] it was 10.3 µM (active). In addition, the outcome in test [13] is “inactive”; in test [14], “inactive”; in test [15] it was “inactive”; with Decorin, DCN (gene 1634), “inactive”; in test [18], “inactive”; in test [19], “inactive”.
Turning to `O=C(Nc1ccccc1-c1ccc(Cl)cc1)c1cccnc1Cl`, the molecule was classed as inactive in test [1], in test [2], in test [4], in test [5], in test [6] and in test [7]. In addition, the result in [8] was inactive.
With `CCOP(=O)(OCC)Oc1nc(Cl)c(Cl)cc1Cl`, the AC50 in test [1] was 50 µM (active). The outcome in test [1], in test [2], in test [3], in test [4], in test [5] and in test [6] was inactive. In test [7], the call was inactive.
For the molecule `CS(=O)(=O)c1ccc(C(=O)C2C(=O)CCCC2=O)c([N+](=O)[O-])c1`, the result in test [1], in [2], in test [4], in test [5] and in test [6] was inactive. Moreover, the AC50 in test [7] is 0.203 µM (active).
Turning to `CN/C(=N\[N+](=O)[O-])NCc1cnc(Cl)s1`, the molecule was classed as inactive in test [1], in [2], in test [4], in [5], in test [6] and in test [8]. In addition, the AC50 in test [7] was 10 µM (active).
